An excerpt weighted towards active compounds, which were near 11% of everything screened.
AMA1-RON2 inh – disrupts binding of P. falciparum AMA1 to RON2. AID 720542. Potency, µM (titrated, usually from 58.2 µM), usual class: inhibitors. actives 0.2% (n = 360,000). AlphaScreen AMA1-biotinylated RON2 peptide binding; also: nearly all actives have a fitted effect of over 45% in size
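AMA1 (3D7) with his tag at 25 nM final met compounds first, then biotinylated RON2 peptide at 25 nM; detection used donor plus acceptor beads, 10 µg/mL apiece, read by AlphaScreen after 30 min at room temperature.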
Pf growth 96h – P. falciparum growth inhibition at 96 hours | P. falciparum luciferase reporter growth, 96 h | Potency, µM (highest dose often 28.7 µM), actives largely listed as inhibitors | actives 6.9% (n = 320,000) | AID 504834
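Readout is luminescence from an integrated firefly luciferase in P. falciparum. Red cells, 2% hematocrit and 0.05% parasitemia final, were cultured with compound through two parasite generations (96 hours) at 37 C, 5% CO2.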
Pf growth 48h – inhibits P. falciparum growth in the first generation, 48 h | P. falciparum luciferase growth in erythrocytes, 48 h | Potency, µM (series often up to 28.7 µM), usual class: inhibitors | actives 5.9% (n = 310,000)
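First compound was added to culture medium, then infected red cells at 0.1% parasitemia and 2% hematocrit (final). After incubation at 37 C under 5% CO2, luciferase detection reagent was dispensed and light output recorded.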
HCV inh – blocks hepatitis C virus; Huh7.5.1 HCVcc-Cre infection, luciferase reporter, 44 h; Potency, µM (doses to about 41.8 µM), actives largely listed as inhibitors; actives 3.4% (n = 340,000); AID 651820
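Reporter virus HCVcc-Cre (~0.5 moi) infects cells exposed to compound; seeding density 1,000 cells/well with 4 h settling beforehand. Luminescence, 15 sec read, taken 44 h post-infection following a 15 min RT substrate incubation.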
AmpC no deterg – AmpC beta-lactamase inhibition without detergent; AmpC nitrocefin hydrolysis, absorbance 480 nm, 0.0001% Triton; actives 0.52% (n = 330,000); Potency, µM (top dose mostly 57.1 µM), usual class: inhibitors; P00811; also: nearly all actives have a fitted effect of over 20% in size
Target sequence (P00811 whole entry, looked up): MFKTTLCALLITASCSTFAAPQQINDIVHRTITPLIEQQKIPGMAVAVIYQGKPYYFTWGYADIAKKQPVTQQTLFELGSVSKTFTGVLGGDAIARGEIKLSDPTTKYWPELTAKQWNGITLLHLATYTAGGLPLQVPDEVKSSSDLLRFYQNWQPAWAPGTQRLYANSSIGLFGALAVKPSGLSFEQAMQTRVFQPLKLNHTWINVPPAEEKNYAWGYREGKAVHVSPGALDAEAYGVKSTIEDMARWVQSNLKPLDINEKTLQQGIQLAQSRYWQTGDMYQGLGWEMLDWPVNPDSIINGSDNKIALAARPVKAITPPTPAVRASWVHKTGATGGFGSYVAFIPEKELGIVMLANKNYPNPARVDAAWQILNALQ
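AmpC (5.3 nM in the dispensed reagent) in 20 mM phosphate pH 7.0 with 0.01% (detergent screen) or 0.0001% Triton X-100 was preincubated with compounds for 15 min at room temperature. Nitrocefin was then added from an 800 uM solution, and hydrolysis was followed at 480 nm.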
AmpC detergent – inhibitors of E. coli AmpC beta-lactamase with detergent. P00811. AmpC hydrolysis of nitrocefin, absorbance 480 nm, 0.01% Triton. Potency, µM (titrated, usually from 114 µM), actives largely listed as inhibitors. actives 0.041% (n = 370,000). AID 485294; also: nearly all actives have a fitted effect of over 25% in size
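AmpC (5.3 nM in the dispensed reagent) in 20 mM phosphate pH 7.0 with 0.01% (detergent screen) or 0.0001% Triton X-100 was preincubated with compounds for 15 min at room temperature. Nitrocefin was then added from an 800 uM solution, and hydrolysis was followed at 480 nm.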
Of the large screens only hits and unclear results are named; the others gave an inactive call. Calls follow the shape of the dose curve; as a rule, active = well fitted curve in the direction sought with a large enough effect; inconclusive = small, poorly fitted or top-dose-only effect, or another doubt; inactive = no such curve, though single readings can be large; an effect the other way counts as inactive or inconclusive.

CN1CCc2c(OCC(=O)N3CCCc4ccccc43)cccc2C1=O	Pf growth 96h inconclusive
COc1ccc(Br)cc1CN(C)CC(=O)Nc1cccc(S(=O)(=O)N2CCCC2)c1	AMA1-RON2 inh inconclusive, HCV inh 8.9µM (no result: Pf growth 96h, Pf growth 48h, AmpC detergent)
O=C(Nc1cc(S(=O)(=O)N2CCCCC2)ccc1N1CCOCC1)c1ccc(F)cc1	AMA1-RON2 inh inconclusive, Pf growth 96h inconclusive, Pf growth 48h inconclusive, AmpC detergent inconclusive
Cc1cccc(NCc2cc(Cl)cc(Cl)c2O)n1	Pf growth 48h 10µM, HCV inh inconclusive
O=C(CC1Sc2ccccc2NC1=O)Nc1cccc(-c2nnc3n2CCCCC3)c1 (configuration not stated)	Pf growth 96h 13µM, Pf growth 48h 9.3µM
Cc1cccc(CN2CCc3c(OCC(=O)N4CCCc5ccccc54)cccc3C2=O)c1	Pf growth 96h inconclusive, Pf growth 48h 12µM, HCV inh inconclusive
O=S(=O)(c1ccc(Br)cc1)N1CCn2cccc2C1c1ccc(Br)cc1 (configuration not stated)	none (no result: AMA1-RON2 inh, Pf growth 96h, Pf growth 48h, HCV inh, AmpC no deterg)
CNC(=O)N(C1=NCC(C)(C)S1)c1ccc(F)c(Cl)c1	Pf growth 96h 7.4µM (no result: Pf growth 48h)
Fc1ccc(C2c3cccn3CCN2C(=S)Nc2cccc(Br)c2)cc1 (configuration not stated)	Pf growth 96h inconclusive, Pf growth 48h 12µM, HCV inh 10µM
CC1(C)CN=C(Nc2ccc(F)c(Cl)c2)S1	Pf growth 96h inconclusive, Pf growth 48h inconclusive
CCc1ccc(-n2nc3ccc(NC(=O)c4cc5ccccc5o4)cc3n2)cc1	none (no result: AMA1-RON2 inh, Pf growth 96h, Pf growth 48h, HCV inh, AmpC no deterg)
COc1ccc(NC(=O)C(=O)N/N=C(\C)CC(=O)Nc2cc(C)ccn2)c(OC)c1	none
Cc1cccc(N(C)S(=O)(=O)c2c(C)noc2C)c1	Pf growth 96h 9.3µM
C/C(CC(=O)Nc1cc(C)ccn1)=N\NC(=O)C(=O)Nc1cccc(C)c1	Pf growth 96h 1.5µM
CCN(CC)S(=O)(=O)c1cccc(C(=O)NC(C(=O)Nc2nnc(C)s2)C(C)C)c1 (configuration not stated)	Pf growth 48h 12µM (no result: Pf growth 96h)
COc1ccc(Cl)cc1NC(=O)CC1S/C(=N/N=C2CCCCCC2)NC1=O (configuration not stated)	Pf growth 96h 13µM, Pf growth 48h inconclusive
O=C(Nc1nnc(CC2=CCCCC2)s1)c1cccs1	none (no result: Pf growth 96h)
Cn1c(C(=O)NCCc2ccccc2)cc2cc(S(=O)(=O)N3CCCCC3)ccc21	none (no result: AMA1-RON2 inh, Pf growth 96h, Pf growth 48h, HCV inh, AmpC no deterg)
O=C(Nc1cc(S(=O)(=O)N2CCCCC2)ccc1N1CCCCC1)C1CC1	Pf growth 96h inconclusive, Pf growth 48h 10µM
C/C(CC(=O)Nc1ccccn1)=N\NC(=O)C(=O)Nc1ccccc1C	Pf growth 96h 1.9µM
CC(C)Cc1ccc([C@@H](C)C(=O)NS(C)(=O)=O)cc1	none (no result: AMA1-RON2 inh, HCV inh, AmpC no deterg, AmpC detergent)
O=C(Nc1cc(S(=O)(=O)N2CCCCC2)ccc1N1CCCCC1)c1ccncc1	Pf growth 96h 8.3µM, Pf growth 48h 9.3µM
O=c1cc(NCc2ccco2)[nH]c(=O)n1-c1ccc(Br)cc1	Pf growth 96h 9.3µM
COC(=O)CN1C(=O)CSc2ccc(S(=O)(=O)Nc3c(C)cc(C)cc3C)cc21	none (no result: AMA1-RON2 inh, Pf growth 96h, Pf growth 48h, HCV inh, AmpC no deterg)
FC(F)OC(Cl)C(F)(F)F (configuration not stated)	none (no result: AMA1-RON2 inh, HCV inh, AmpC no deterg, AmpC detergent)
CCn1c2c(c(=O)n3ncc(C(=O)Nc4ccc(C(=O)OC)cc4)c13)CN(Cc1ccc(OC)cc1)CC2	none (no result: AMA1-RON2 inh, Pf growth 96h, Pf growth 48h, HCV inh, AmpC no deterg)
CCN(CC)c1nc(Nc2ccc([N+](=O)[O-])cc2)nc(N(CC)CC)n1	Pf growth 48h inconclusive, HCV inh 11µM
